Screening data from PubChem BioAssay.
Most compounds without a hit are left out; they make up all but 2.4% or so of the library.
POLH inh = blocks human DNA polymerase eta activity; recombinant Pol eta, fluorescent DNA replication assay; Potency, µM (doses to about 114 µM), inactives show at the top dose activity change, negative = inhibition, hits mostly inhibitors; 390,000 tested, 1.2% active; AID 588591; note: % is set by controls: 0 for no effect and ±100 for the full control effect
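Pol eta at 10 nM preincubated with compounds 15 min at room temperature; reaction started with fluorescent substrate (50 nM final) and read kinetically at 0 and 10 min.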
WRN inhibitor = blocks human WRN helicase. Q14191. WRN helicase unwinding, fluorescent forked duplex, kinetic. Potency, µM (doses to about 114 µM), for inactives: at the top dose activity change, negative = inhibition, actives largely listed as inhibitors. 360,000 tested, 0.46% active; note: % is set by controls: 0 for no effect and ±100 for the full control effect; nearly all actives have a fitted effect of over 55% in size
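WRN at 20 nM final preincubated with compound 15 min at room temperature; reaction started with 100 nM fluorophore/quencher forked duplex oligonucleotide and 2 mM ATP final. Unwinding followed kinetically by red fluorescence (ex 525, em 598 nm).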
Pol iota inh = DNA polymerase iota (human) inhibition. Potency, µM (highest dose often 115 µM), inactives show top-dose activity, negative = inhibition, hits mostly inhibitors. AID 588590. 390,000 tested, 1% active. Pol iota fluorescent replication assay, 10 min. Q9UNA4
Target sequence (Q9UNA4 whole entry, looked up): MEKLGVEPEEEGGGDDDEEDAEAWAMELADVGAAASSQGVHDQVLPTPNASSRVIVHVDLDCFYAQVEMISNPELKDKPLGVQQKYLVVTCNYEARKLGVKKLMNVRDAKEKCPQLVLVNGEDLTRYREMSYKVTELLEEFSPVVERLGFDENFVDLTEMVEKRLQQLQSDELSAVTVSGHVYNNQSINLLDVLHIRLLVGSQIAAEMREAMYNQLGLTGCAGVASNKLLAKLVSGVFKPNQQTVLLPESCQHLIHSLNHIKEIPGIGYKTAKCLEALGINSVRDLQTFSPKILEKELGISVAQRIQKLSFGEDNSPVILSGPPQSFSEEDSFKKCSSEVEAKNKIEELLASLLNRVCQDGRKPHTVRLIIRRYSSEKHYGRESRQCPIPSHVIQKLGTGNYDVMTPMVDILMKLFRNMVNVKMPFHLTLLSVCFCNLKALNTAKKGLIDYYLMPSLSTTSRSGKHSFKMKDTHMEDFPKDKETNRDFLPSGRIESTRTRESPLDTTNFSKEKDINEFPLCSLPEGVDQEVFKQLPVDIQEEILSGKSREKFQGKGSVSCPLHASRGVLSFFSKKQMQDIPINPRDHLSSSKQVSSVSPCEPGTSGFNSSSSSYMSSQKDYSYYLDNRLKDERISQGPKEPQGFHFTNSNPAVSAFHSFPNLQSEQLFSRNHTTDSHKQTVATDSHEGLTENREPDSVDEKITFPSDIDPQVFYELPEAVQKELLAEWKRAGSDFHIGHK
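Fluorescent replication assay read twice, at 0 min and 10 min after adding 50 nM (final) substrate. Enzyme (10 nM) and compounds were first incubated 15 min at room temperature; enzyme-free buffer wells were negative controls.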
POLB inh = inhibitors of human DNA polymerase beta. Pol beta primer extension/strand displacement, fluorescence kinetic. Potency, µM (doses to about 114 µM), inactives show at the top dose activity change, negative = inhibition, actives largely listed as inhibitors. 340,000 tested, 1.3% active. AID 485314; note: % is set by controls: 0 for no effect and ±100 for the full control effect
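Pol beta (10 nM) was preincubated with compound for 15 min at room temperature. The reaction was then started with 50 nM substrate and read immediately and after a further 10 min at room temperature.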
FEN1 inh-1 = human FEN1 inhibition; P39748; Recombinant FEN1 flap cleavage, fluorescence, 15 min; Potency, µM (highest dose often 114 µM), inactives show top-dose activity change, negative = inhibition, hits mostly inhibitors; 390,000 tested, 0.35% active; AID 588795; note: % is set by controls: 0 for no effect and ±100 for the full control effect; nearly all actives have a fitted effect of over 65% in size
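In this screen, 50 nM flap DNA substrate was added to 10 nM FEN1 pretreated with compound for 15 min at room temperature; cleavage was followed with reads at 0 and 15 min, and Hill fitting gave concentration–response parameters.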
Pol kappa inh = blocks human DNA polymerase kappa activity; purified Pol kappa, fluorescent DNA synthesis assay, 10 min; Potency, µM (titrated, usually from 107 µM), inactives show at the top dose activity, negative = inhibition, most hits filed as inhibitors; 400,000 tested, 0.53% active; AID 588579; note: % is set by controls: 0 for no effect and ±100 for the full control effect
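10 nM Pol kappa preincubated 15 min at room temperature with compounds, then reaction started with substrate at 50 nM final. Fluorescence read kinetically at 0 and 10 min; buffer-only wells served as negative control.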
FEN1 inh-2 = FEN1 inhibition, cherry-pick retest. shares compounds with FEN1 inh-1. FEN1 flap cleavage, TAMRA/BHQ2 fluorogenic DNA substrate. Potency, µM, hits mostly inhibitors. 880 tested, 79% active; note: nearly all actives have a fitted effect of over 60% in size
* marks the source's active call; other numbers are inactive results; ? = inconclusive; nt = not tested or not shown; [ ] = remark or other dose. Calls come from the whole dose curve; as a rule, active = well fitted curve in the direction sought with a large enough effect; inconclusive = small, poorly fitted or top-dose-only effect, or another doubt; inactive = no such curve, though single readings can be large; an effect the other way counts as inactive or inconclusive. Potency is the fitted concentration of half-maximal effect.

SMILES | POLH inh | WRN inhibitor | Pol iota inh | POLB inh | FEN1 inh-1 | Pol kappa inh | FEN1 inh-2
Cc1nc2cnc(N3CCOCC3)nc2n(CCc2ccccc2)c1=O | nt | nt | nt | nt | nt | 1.5%[60.1 µM] | nt
CCCCN(C)C(=O)c1sc(=O)n(Cc2c(C)noc2C)c1C | nt | -2.7%[57.1 µM] | nt | nt | nt | nt | nt
CCc1ccccc1N(C)C(=O)Cn1cnc2sc(C)c(S(=O)(=O)N3CCC(C)CC3)c2c1=O | -9.3% | nt | -4.8% | -4.4% | -3.5% | -6.5% | nt
Cc1cc(=O)[nH]c(N/N=C/c2ccco2)n1 | -5.0% | -10.5% | 12.2% | -15.9% | 8.4% | -5.9% | nt
CC1=NN2C(=N)/C(=C\c3ccc(SCc4ccccc4)o3)C(=O)N=C2S1 | ? | ? | ? | ? | -6.9% | -14.4% | nt
Oc1ccc(Nc2nc(N3CCCC3)c3ccccc3n2)cc1 | -4.5% | ? | ? | 44.7µM* | 50.1µM* | ? | 33.8*
CCOC(=O)C1CCC(C(=O)OCC)N1c1ccc(C=O)cc1 (configuration not stated) | -9.1% | -14.4% | nt | nt | nt | nt | nt
CC(C)Nc1ccc(Nc2ccnc3cc4ccccc4cc23)cc1 | -17.7% | 35.5µM* | ? | 14.1µM* | 25.1µM* | ? | 23.9*
CCOc1ccc(Br)cc1C1=NN(C(C)=O)C(c2ccc([N+](=O)[O-])s2)O1 (configuration not stated) | 50.1µM* | 5.9%[11.6 µM] | 50.1µM* | 17.8µM* | ? | -46.9% | 6.75*
Nc1ccc2c(c1)C(=O)N(c1ccc3ccccc3c1)C2=O | nt | nt | -3.3% | nt | 8.4% | -12.8% | nt
O=C(NC(c1ccc(Cl)cc1)c1cnccn1)C1CCN(CCCc2ccccc2)CC1 (configuration not stated) | nt | -0.5% | nt | nt | nt | nt | nt
O=C1c2ccc3c4c(ccc(c24)C(=O)N1CCCCO)C(=O)N(CCCCO)C3=O | -14.7% | -7.7%[11.6 µM] | ? | 1.9% | ? | -2.9% | 30.1*
COC(=O)c1ccccc1Nc1ccccc1 | -13.8% | 2.8% | 1.7% | 10.9% | -13.0% | -4.6% | nt
Cc1cccc(N(C)S(=O)(=O)c2c(C(=O)N3CCCCCC3)c(C)n(C)c2C)c1 | -15.6% | nt | 25.8% | 12.3% | 2.8% | 14.2% | nt
CCN(CC)CCOC(=O)c1ccc(NC(=O)CCCN2C(=O)/C(=C\c3cccs3)SC2=S)cc1 | -18.6% | -2.9%[11.6 µM] | ? | -2.0% | ? | -5.9% | ?
Cc1cc(/C=C2\Sc3ccccc3N2C)cc(C)[n+]1CC1CCCO1 (configuration not stated) | -17.7% | ? | 29.0% | ? | 50.1µM* | ? | 33.8*
Cc1ccc(NS(=O)(=O)c2cc([N+](=O)[O-])ccc2NNC(=S)Nc2cc(C)ccc2C)c(C)c1 | -10.1% | -22.7% | 2.5% | 2.2% | -15.9% | -0.2% | nt
O=C1Nc2ccccc2Oc2cc([N+](=O)[O-])cc(Oc3ccccc3)c21 | ? | ? | ? | ? | ? | -39.2% | 84.9*
CCN(CC)S(=O)(=O)c1ccc2c(c1)N(CC(=O)Nc1ccccc1F)C(=O)C1CCCN21 (configuration not stated) | nt | nt | -5.2% | 30.7% | 4.3% | -5.8% | nt
Cc1ccc(-c2ccc(CCC(=O)O)n2-c2ccc(C)c(Cl)c2)cc1 | 5.6% | nt | 15.6% | ? | 8.4% | -0.3% | nt
CN(C(=O)c1ccccc1C(=O)OCC(=O)c1ccc(F)c(F)c1)C1CCCCC1 | -12.5% | -5.7% | 16.7% | nt | -7.0% | -7.7% | nt
O=C(COC(=O)c1ccc([N+](=O)[O-])s1)Nc1ncc(C(F)(F)F)cc1Cl | 35.5µM* | -8.0%[57.1 µM] | ? | ? | ? | -40.4% | 8.49*
COc1cc(/C=C2\SC(=S)N(Nc3ccccc3)C2=O)ccc1O | ? | 15.8µM* | 50.1µM* | 11.2µM* | ? | -31.3% | 84.9*
COc1cc(/C=C2/C(=N)N3C=CSC3=NC2=O)ccc1OCCCOc1ccccc1C | -15.5% | -25.0% | 22.5% | -2.8% | ? | -18.1% | nt
